From PubChem BioAssay AID1159580 (chemical genetic matrix, 2015)
Out of some 5,500 compounds screened, about 2,000 (36%) were called active. Not shown: some 18% with an inconclusive outcome. Cut-off read from the data, not from the text of the source: active = normalized growth mostly below about 0.91 (no sharp cut-off); inconclusive = no clear call, values can overlap the other calls; inactive = mostly above about 0.92. Some of the results follow.

Assay: chemical genetic growth profiling, strain panel (AID 1159580);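 note: tested at 20 µM; growth read once vehicle control cultures reached saturation at 30 °C; 1 = growth at the plate median or of vehicle wells; lower values mean less growth of the strain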
Conditions: S. cerevisiae deletion strains, growth OD
[1] = locus YJR075W, strain HOC1, stronger effect = lower value
[2] = locus YNL322C, strain KRE1, stronger effect = lower value
[3] = locus YPL055C, strain LGE1, stronger effect = lower value
[4] = locus YPL241C, strain CIN2, stronger effect = lower value

Measured: normalized growth

Clc1ccc(Sc2ncnc3ccsc23)cc1
inactive: locus YDL101C, strain DUN1, stronger effect = lower value 0.959 | locus YDR150W, strain NUM1, stronger effect = lower value 0.911 | locus YLR039C, strain RIC1, stronger effect = lower value 0.941 | locus YLR262C, strain YPT6, stronger effect = lower value 1.1 | locus YMR263W, strain SAP30, stronger effect = lower value 0.94 | locus YNL128W, strain TEP1, stronger effect = lower value 0.934
active: locus YAL013W, strain DEP1, stronger effect = lower value 0.919 | locus YBR229C, strain ROT2, stronger effect = lower value 0.893 | locus YEL061C, strain CIN8, stronger effect = lower value 0.81 | locus YGR078C, strain PAC10, stronger effect = lower value 0.885 | locus YHR030C, strain SLT2, stronger effect = lower value 0.502 | locus YHR087W, strain rtc3, stronger effect = lower value 0.809 | locus YJR043C, strain POL32, stronger effect = lower value 0.866 | [1] 0.768 | locus YKL190W, strain CNB1, stronger effect = lower value 0.863 | locus YLR058C, strain SHM2 (second series), stronger effect = lower value 0.877 | locus YLR085C, strain ARP6, stronger effect = lower value 0.352 | locus YML094W, strain GIM5, stronger effect = lower value 0.814 | locus YMR219W, strain ESC1, stronger effect = lower value 0.885 | locus YNL153C, strain GIM3, stronger effect = lower value 0.924 | locus YNL298W, strain CLA4 (second series), stronger effect = lower value 0.777 | [2] 0.922 | locus YNR030W, strain Alg12, stronger effect = lower value 0.705 | locus YOL006C, strain TOP1, stronger effect = lower value 0.516 | [3] 0.682 | [4] 0.66 | locus YPR135W, strain CTF4, stronger effect = lower value 0.451

COc1cc(CC(C)N)c(OC)cc1I (stereo not given)
inactive: locus YAL040C, strain CLN3, stronger effect = lower value 0.975 | locus YCL061C, strain MRC1 (second series), stronger effect = lower value 1 | locus YDR363W, strain ESC2, stronger effect = lower value 1.04 | locus YER002W, strain NOP16, stronger effect = lower value 1.03 | [1] 1.01 | locus YMR307W, strain GAS1, stronger effect = lower value 0.996 | locus YNL175C, strain NOP13, stronger effect = lower value 0.995 | locus YNL197C, strain WHI3, stronger effect = lower value 1.02 | locus YNL224C, strain SQS1, stronger effect = lower value 0.997 | [2] 1 | locus YOR083W, strain WHI5 (second series), stronger effect = lower value 0.984 | [3] 1.03 | [4] 0.991
